# According to PubChem BioAssay:
# The other results are listed elsewhere or left out. Activity calls are given as the source filed them.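 How the source made its calls, unless noted: active means average inhibition above a cutoff equal to the mean inhibition of all tested compounds plus one SD (cut at about 70% in these data); inactive means the rest.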
# Experiments:
# [1] = target: Photoreceptor-specific nuclear receptor (Homo sapiens) (UniProt Q9Y5X4); experiment: retest of NR2E3-NCOR disrupting agonists – cell-based, luminescence, CHO-S two-hybrid, confirmation (AID 624378); conditions: CHO-S mammalian two-hybrid NR2E3-NCOR, luciferase luminescence; at 3.98 µM; hits give high values;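 further: 0% = DMSO in NR2E3 cells and 100% = DMSO in cells lacking NR2E3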
# [2] = nonselective effects on VP16 transactivation – cell-based, luminescence, CHO-S, high throughput, counter-screen for NR2E3 agonist project, confirmation (AID 624379;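 active means mean inhibition above a cutoff equal to the average over all tested compounds plus one standard deviation, cut at about 70% in these data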;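 further: 0% = DMSO with VP16-transfected cells and 100% = DMSO with cells lacking VP16; higher means less reporter light so more repression of VP16 activity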); conditions: CHO-S GAL4-VP16 luciferase reporter, at 3.98 µM, hits give high values
# [3] = target: Receptor-interacting serine/threonine-protein kinase 2 (Homo sapiens) (UniProt O43353); experiment: inhibitors of RIPK2 association with NOD2 – fluorescence, CHO cells, BLA complementation, triplicate, confirmation (AID 624370;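 active means mean inhibition across replicates above a set limit taken from the earlier primary screen, cut at about 21% in these data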;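 further: 0% = DMSO-only wells and the high end = clavulanate BLA-blocked wells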); conditions: CCF4 FRET, at 4.98 µM, hits give high values
# [4] = BLA reporter readout interference – cell-based, CHO-K1 CMV-bla, CCF4 FRET, fluorescence, artefact control for NOD2-RIPK2 interaction inhibitor project, confirmation (AID 624371;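 active means mean inhibition above the low-control mean inhibition plus three low-control SD, cut at about 11% in these data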;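 further: 0% = DMSO only wells and 100% = clavulanate high control wells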); conditions: CCF4 FRET ratio, counterscreen, at 4.98 µM, hits give high values
# [5] = target: Galanin receptor type 2 (Homo sapiens) (UniProt O43603); experiment: blockers of human galanin receptor 2 – cell-based, confirmation (AID 866; in the data active means inhibition above about 27%;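 further: cells stimulated with galanin at about its EC80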); conditions: GALR2-expressing cells, antagonist mode, at 4 µM, hits give high values
# [6] = nonspecific BLA reporter inhibition – CHO NFAT-bla cells, FRET readout, counter-screen for GALR2 antagonist project, confirmation (AID 867;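 active means inhibition above the mean inhibition across tested compounds plus 3 SD, cut at about 27% in these data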;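 further: 0% = 500 nM thapsigargin stimulated wells and 100% = unstimulated BSA only wells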); conditions: beta-lactamase FRET, thapsigargin-stimulated, at 4.2 µM, hits give high values
# [7] = test system: transactivating tegument protein VP16 (Human herpesvirus 1); experiment: compounds suppressing VP16-driven luciferase signal – cell-based, luminescence, single concentration, counter-screen for SRC2 inhibitor project (AID 652007; in the data active means inhibition above about 36%); conditions: cell-based VP16 transactivation luciferase reporter, at 8.9 µM, hits give high values
# [8] = target: Nuclear receptor coactivator 2 (Homo sapiens) (UniProt Q15596); experiment: inhibition of GAL4-SRC2 driven luciferase expression – cell-based, luminescence, HEK293, triplicate, confirmation (AID 652008;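 active means mean inhibition above 46.5%, the solvent-only control mean plus 3 SD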;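 further: 0% = DMSO-treated cells and 100% = Gossypol at 36 µM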); conditions: HEK293 GAL4-SRC2 luciferase reporter, at 8.9 µM, hits give high values
# [9] = target: (Lyso)-N-acylphosphatidylethanolamine lipase (Mus musculus) (UniProt Q8VD66); experiment: mouse ABHD4 hydrolase blockers, triplicate – biochemical, fluorescence polarization, confirmation (AID 720658;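 active means mean inhibition across replicates above the hit cutoff set in the primary screen, cut at about 30% in these data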;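 further: 0% = wild-type ABHD4 with DMSO and 100% = catalytically dead S159A mutant with DMSO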); conditions: purified mABHD4, FP-Rh probe fluorescence polarization; at 8.92 µM; hits give high values
# [10] = test system: DAF-12 nuclear receptor (Heterodera glycines), GAL4-LBD fusion; experiment: hgDAF-12 GAL4 fusion reporter activation, retest – cell-based, luminescence, HEK293, GAL4-LBD fusion, confirmation (AID 743050;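 active means mean activation over triplicate wells above the hit cutoff derived from the earlier primary screen, cut at about 11% in these data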;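 further: 0% = DMSO low control and 100% = 2 mM sodium butyrate high control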); conditions: HEK293 GAL4-hgDAF12 luciferase reporter, agonist mode; at 6.8 µM; hits give high values; percent of butyrate response
# [11] = target: Oxysterols receptor LXR-beta (Homo sapiens) (UniProt P55055); experiment: nonspecific reporter activation via LXR – cell-based, luminescence, HEK293, H. glycines campaign, counter-screen for hgDAF-12 agonist project, confirmation (AID 743051;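 active means mean activation of the triplicate above a set limit carried over from the primary screen, none filed active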); conditions: HEK293 Gal4-LXR luciferase reporter, 24 h; at 6.8 µM; hits give high values
# [12] = VP16-driven transactivation reporter suppression – cell-based, luminescence, HEK293, counter-screen for COUP-TFII antagonist project (AID 687007; in the data active means inhibition above about 13%); conditions: HEK293 Gal4-VP16 luciferase reporter, at 8.5 µM, hits give high values
# [13] = target: COUP transcription factor 2 (Homo sapiens) (UniProt P24468); experiment: retest of COUP-TFII reporter suppressors – cell-based, luciferase reporter, HEK293, triplicate, confirmation (AID 687008;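 active means mean inhibition over three repeats above a set limit taken from the earlier primary screen, cut at about 38% in these data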;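 further: 100% = cells given the luciferase reporter alone without the COUP-TF2 vector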); conditions: HEK293 NGFI-A luciferase reporter, luminescence; at 8.5 µM; hits give high values
# Sequence of COUP transcription factor 2 (Homo sapiens) (P24468 whole entry, looked up): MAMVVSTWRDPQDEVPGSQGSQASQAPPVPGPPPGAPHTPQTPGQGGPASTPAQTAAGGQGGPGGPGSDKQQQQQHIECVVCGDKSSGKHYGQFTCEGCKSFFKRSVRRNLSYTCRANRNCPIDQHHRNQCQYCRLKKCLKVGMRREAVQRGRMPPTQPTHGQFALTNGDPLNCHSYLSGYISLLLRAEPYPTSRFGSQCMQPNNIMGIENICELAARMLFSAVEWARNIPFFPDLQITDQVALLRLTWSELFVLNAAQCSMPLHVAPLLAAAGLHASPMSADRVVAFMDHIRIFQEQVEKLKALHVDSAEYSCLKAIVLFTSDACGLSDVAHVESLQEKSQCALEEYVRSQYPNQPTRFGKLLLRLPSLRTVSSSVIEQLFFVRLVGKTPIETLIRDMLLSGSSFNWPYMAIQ
# Sequence of Nuclear receptor coactivator 2 (Homo sapiens) (Q15596 whole entry, looked up, the tested form may be a part): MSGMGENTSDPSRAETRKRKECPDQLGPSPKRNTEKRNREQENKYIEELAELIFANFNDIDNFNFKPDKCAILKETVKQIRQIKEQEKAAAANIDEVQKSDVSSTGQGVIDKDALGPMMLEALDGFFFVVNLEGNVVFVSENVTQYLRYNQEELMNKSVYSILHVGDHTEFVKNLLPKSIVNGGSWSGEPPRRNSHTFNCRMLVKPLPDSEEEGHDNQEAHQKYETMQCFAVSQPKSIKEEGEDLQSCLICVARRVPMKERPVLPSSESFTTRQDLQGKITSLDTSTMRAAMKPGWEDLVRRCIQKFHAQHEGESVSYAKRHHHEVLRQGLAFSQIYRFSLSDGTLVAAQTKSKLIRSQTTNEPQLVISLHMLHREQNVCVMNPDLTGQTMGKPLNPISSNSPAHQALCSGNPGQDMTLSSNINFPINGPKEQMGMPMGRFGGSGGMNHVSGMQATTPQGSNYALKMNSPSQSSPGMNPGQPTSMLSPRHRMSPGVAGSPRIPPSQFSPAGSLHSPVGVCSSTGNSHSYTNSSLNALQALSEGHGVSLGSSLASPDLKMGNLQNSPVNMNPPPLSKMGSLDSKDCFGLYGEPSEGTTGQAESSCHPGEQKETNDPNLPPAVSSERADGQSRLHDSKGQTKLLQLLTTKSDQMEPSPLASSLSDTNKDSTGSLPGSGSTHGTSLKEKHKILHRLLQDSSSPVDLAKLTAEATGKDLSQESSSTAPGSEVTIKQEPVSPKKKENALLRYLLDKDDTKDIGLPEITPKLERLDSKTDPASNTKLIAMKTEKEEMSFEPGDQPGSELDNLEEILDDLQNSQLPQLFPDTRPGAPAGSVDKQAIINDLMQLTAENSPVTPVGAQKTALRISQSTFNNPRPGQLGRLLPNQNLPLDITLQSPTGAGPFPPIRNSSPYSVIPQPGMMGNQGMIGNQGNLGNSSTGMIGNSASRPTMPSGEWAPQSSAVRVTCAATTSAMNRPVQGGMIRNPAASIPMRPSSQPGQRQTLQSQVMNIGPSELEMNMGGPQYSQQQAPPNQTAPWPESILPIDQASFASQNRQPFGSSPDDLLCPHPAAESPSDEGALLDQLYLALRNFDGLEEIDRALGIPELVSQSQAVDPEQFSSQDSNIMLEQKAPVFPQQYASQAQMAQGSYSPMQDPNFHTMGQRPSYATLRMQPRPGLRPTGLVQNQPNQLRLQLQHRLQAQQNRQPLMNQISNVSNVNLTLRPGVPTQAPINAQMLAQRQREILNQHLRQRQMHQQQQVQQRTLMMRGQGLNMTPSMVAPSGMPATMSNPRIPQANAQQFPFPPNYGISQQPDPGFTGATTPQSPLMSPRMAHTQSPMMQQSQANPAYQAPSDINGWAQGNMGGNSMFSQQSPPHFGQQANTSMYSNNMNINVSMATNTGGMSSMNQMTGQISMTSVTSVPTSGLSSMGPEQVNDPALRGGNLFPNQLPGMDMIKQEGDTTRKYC
# Sequence of Photoreceptor-specific nuclear receptor (Homo sapiens) (Q9Y5X4 whole entry, looked up, the tested form may be a part): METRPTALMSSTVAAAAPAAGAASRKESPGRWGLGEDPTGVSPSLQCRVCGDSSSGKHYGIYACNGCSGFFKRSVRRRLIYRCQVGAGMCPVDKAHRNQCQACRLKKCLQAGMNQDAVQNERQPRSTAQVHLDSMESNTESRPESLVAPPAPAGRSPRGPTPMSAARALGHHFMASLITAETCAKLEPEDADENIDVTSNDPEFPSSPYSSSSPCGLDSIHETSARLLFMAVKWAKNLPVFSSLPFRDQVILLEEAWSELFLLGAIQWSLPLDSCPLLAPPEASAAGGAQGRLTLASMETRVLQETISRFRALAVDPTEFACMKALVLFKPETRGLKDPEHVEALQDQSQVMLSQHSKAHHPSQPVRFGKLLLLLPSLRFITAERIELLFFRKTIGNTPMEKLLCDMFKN
# Sequence of Receptor-interacting serine/threonine-protein kinase 2 (Homo sapiens) (O43353 whole entry, looked up): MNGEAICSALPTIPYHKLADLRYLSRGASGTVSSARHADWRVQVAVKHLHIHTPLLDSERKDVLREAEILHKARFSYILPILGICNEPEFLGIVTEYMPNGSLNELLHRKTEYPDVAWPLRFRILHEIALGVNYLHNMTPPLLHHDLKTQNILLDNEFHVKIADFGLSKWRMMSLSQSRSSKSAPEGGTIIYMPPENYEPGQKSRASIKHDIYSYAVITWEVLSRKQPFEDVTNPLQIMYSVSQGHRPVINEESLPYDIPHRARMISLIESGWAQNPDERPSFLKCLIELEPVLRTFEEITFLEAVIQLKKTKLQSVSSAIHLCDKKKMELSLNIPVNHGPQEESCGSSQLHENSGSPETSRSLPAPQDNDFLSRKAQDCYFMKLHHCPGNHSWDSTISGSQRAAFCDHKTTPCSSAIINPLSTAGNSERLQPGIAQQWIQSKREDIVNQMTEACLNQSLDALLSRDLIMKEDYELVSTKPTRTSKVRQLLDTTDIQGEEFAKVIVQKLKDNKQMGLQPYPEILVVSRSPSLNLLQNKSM
# Sequence of Galanin receptor type 2 (Homo sapiens) (O43603 whole entry, looked up): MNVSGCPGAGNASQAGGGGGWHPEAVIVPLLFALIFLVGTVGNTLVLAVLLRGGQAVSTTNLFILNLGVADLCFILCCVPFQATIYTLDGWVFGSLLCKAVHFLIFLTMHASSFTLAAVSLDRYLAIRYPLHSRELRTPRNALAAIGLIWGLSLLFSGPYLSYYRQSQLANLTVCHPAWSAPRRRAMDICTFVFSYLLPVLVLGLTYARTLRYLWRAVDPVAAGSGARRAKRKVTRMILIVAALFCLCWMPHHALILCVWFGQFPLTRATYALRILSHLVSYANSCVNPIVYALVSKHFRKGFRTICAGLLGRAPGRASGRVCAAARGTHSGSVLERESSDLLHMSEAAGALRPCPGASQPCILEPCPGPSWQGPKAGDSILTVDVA
# Sequence of (Lyso)-N-acylphosphatidylethanolamine lipase (Mus musculus) (Q8VD66 whole entry, looked up, the tested form may be a part): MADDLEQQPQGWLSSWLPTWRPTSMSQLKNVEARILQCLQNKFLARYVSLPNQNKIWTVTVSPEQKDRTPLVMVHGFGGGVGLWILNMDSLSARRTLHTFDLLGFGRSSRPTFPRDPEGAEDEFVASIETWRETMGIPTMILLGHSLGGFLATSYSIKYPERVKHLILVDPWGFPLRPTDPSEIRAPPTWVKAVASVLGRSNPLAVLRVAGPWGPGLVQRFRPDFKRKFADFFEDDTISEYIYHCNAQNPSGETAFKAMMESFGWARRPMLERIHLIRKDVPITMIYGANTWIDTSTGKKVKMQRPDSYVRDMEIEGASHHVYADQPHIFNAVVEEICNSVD
# Sequence of Oxysterols receptor LXR-beta (Homo sapiens) (P55055 whole entry, looked up, the tested form may be a part): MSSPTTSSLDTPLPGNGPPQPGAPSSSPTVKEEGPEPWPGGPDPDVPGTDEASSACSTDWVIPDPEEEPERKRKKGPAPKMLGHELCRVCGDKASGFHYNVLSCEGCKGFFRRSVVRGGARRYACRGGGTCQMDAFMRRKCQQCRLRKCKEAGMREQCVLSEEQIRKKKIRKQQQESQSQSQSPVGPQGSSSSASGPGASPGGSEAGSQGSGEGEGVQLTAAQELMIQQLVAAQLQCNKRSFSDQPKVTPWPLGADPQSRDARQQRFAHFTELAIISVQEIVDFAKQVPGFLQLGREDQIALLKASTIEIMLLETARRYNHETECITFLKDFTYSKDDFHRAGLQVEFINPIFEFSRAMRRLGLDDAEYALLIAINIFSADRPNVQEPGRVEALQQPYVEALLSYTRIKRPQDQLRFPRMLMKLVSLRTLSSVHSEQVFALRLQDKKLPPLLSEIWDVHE
compound,measurement,setting,value
S=C(NN=Cc1ccccn1)Nc1ccccn1,inhibition,[1],79.5% (active)
same,inhibition,[2],14.3% (inactive)
COc1cc(NS(=O)(=O)c2ccc3ccccc3c2)c2ncccc2c1,inhibition,[3],35.7% (active)
same,inhibition,[4],18.9% (active)
same,inhibition,[1],-24.6% (inactive)
same,inhibition,[2],31.6% (inactive)
Cc1cc2nc(-c3ccc(Cl)cc3)c(Cc3cccc(F)c3)n2c(C)c1Br,inhibition,[1],36.1% (inactive)
same,inhibition,[2],-25.9% (inactive)
COc1ccc(C(=O)NNC(=S)NC(=O)c2ccccc2[N+](=O)[O-])cc1,inhibition,[1],3.63% (inactive)
same,inhibition,[2],-6.68% (inactive)
Oc1ccc(Br)cc1/C=N/Nc1ccccn1,inhibition,[1],99.3% (active)
same,inhibition,[2],61% (inactive)
CCOC(=O)CC1(NC(=O)c2cc(COc3cncc(Cl)c3)on2)CCCCC1,inhibition,[1],20.2% (inactive)
same,inhibition,[2],44.2% (inactive)
Cc1csc(NC(=S)Nc2cccc(Cl)c2)n1,inhibition,[1],-131% (inactive)
same,inhibition,[2],-129% (inactive)
O=C(Cc1csc(Nc2nc(=S)[nH]c3ccccc23)n1)NCCCN1CCN(c2cccc(Cl)c2)CC1,inhibition,[3],38% (active)
same,inhibition,[4],55.8% (active)
COc1ccc(CNS(=O)(=O)c2ccc(-c3cnc(C4CC4)o3)cc2)cc1,inhibition,[1],48.2% (inactive)
same,inhibition,[2],55.8% (inactive)
CSc1ncccc1C(=O)Nc1nc2ccc(F)cc2s1,inhibition,[1],68.5% (inactive)
same,inhibition,[2],25.2% (inactive)
COc1cccc(NS(=O)(=O)c2ccc(-c3coc(C)n3)cc2)c1,inhibition,[1],10.9% (inactive)
same,inhibition,[2],37.3% (inactive)
c1ccc(C2c3[nH]c4ccccc4c3CCN2Cc2cccn2-c2cccnc2)nc1 (stereo unspecified),inhibition,[1],-1.67% (inactive)
same,inhibition,[2],-5.76% (inactive)
O=C(Nc1nnc(-c2ccccc2)o1)c1cc(-c2cccs2)nc2ccccc12,inhibition,[1],98.3% (active)
same,inhibition,[2],12.6% (inactive)
OC(c1ccc(Cl)cc1)c1ncc(-c2ccc(Cl)cc2)[nH]1 (stereo unspecified),inhibition,[1],79.4% (active)
same,inhibition,[2],58.9% (inactive)
Cc1cccc(NS(=O)(=O)c2ccc(-c3cnc(C4CC4)o3)cc2)c1,inhibition,[1],53.5% (inactive)
same,inhibition,[2],37.9% (inactive)
CCOc1ccc(S(=O)(=O)N2CCCCCC2)c2ccccc12,inhibition,[1],50.4% (inactive)
same,inhibition,[2],-4.92% (inactive)
CNC(=O)c1sc(Nc2ccc(OCc3ccccc3)cc2)nc1C,inhibition,[1],37.7% (inactive)
same,inhibition,[2],30% (inactive)
COc1ccc(CNS(=O)(=O)c2ccc(NC(=O)N3CCCCC3)cc2)cc1,inhibition,[1],55.3% (inactive)
same,inhibition,[2],52.4% (inactive)
N#Cc1cccc(NC(=O)COC(=O)c2ccccc2C(=O)c2ccc(Cl)c([N+](=O)[O-])c2)c1,inhibition,[5],63.2% (active)
same,inhibition,[6],37.4% (active)
same,inhibition,[3],56.2% (active)
same,inhibition,[4],11.9% (active)
Cc1cccc(NC(=O)c2ccc(COc3ccccc3[N+](=O)[O-])o2)n1,inhibition,[1],10% (inactive)
same,inhibition,[2],26.1% (inactive)
Cc1ccc(NS(=O)(=O)c2ccc(-c3coc(C)n3)cc2)c(C)c1,inhibition,[1],57.5% (inactive)
same,inhibition,[2],46.7% (inactive)
O=C(CCN1CCc2ccccc2C(O)(c2ccccc2)C1)c1ccc2c(c1)OCCO2 (stereo unspecified),inhibition,[3],3.17% (inactive)
same,inhibition,[4],-1.26% (inactive)
O=C(c1ccc(N2CCCC2=O)cc1)N1CCN(c2ccc(C(F)(F)F)cc2[N+](=O)[O-])CC1,inhibition,[1],93.2% (active)
same,inhibition,[2],74.9% (active)
Cc1cccc2sc(N(CCCN(C)C)C(=O)CCS(=O)(=O)c3ccccc3)nc12,inhibition,[3],25.4% (active)
same,inhibition,[4],7% (inactive)
same,inhibition,[7],12% (inactive)
same,inhibition,[8],32.5% (inactive)
CCCC1CCC(=NNC(=S)NCCc2ccccc2)CC1 (stereo unspecified),inhibition,[1],3.69% (inactive)
same,inhibition,[2],-1.56% (inactive)
CCCNc1ncnc2sc(C)c(C)c12,inhibition,[1],27.8% (inactive)
same,inhibition,[2],29.6% (inactive)
CC1CCCCN1S(=O)(=O)c1ccc(C(=O)Nc2nnc(-c3cccs3)o2)cc1 (stereo unspecified),inhibition,[1],49.5% (inactive)
same,inhibition,[2],32% (inactive)
Cc1nc2c(OCc3cccc(Cl)c3)cccn2c1N(C)CC1CC1,inhibition,[1],1.83% (inactive)
same,inhibition,[2],19.3% (inactive)
COc1ccc(S(=O)(=O)NCCCCOc2ccc(Cl)cc2)cc1,inhibition,[1],97.5% (active)
same,inhibition,[2],86.5% (active)
Clc1ccc(-n2nnnc2-c2cnc(-c3ccccn3)nc2-c2cccs2)cc1,inhibition,[1],24.1% (inactive)
same,inhibition,[2],-8.49% (inactive)
O=C(O)c1ccc2c(c1)C(=O)N(c1ccc(/C=C/C(=O)c3ccccc3)cc1)C2=O,inhibition,[3],5.5% (inactive)
same,inhibition,[4],0.39% (inactive)
same,inhibition,[9],0.6% (inactive)
same,activation,[10],1.47% (inactive)
same,activation,[11],0.05% (inactive)
Cc1cccc(N2CCN(C(=O)c3cccc(S(=O)(=O)N4CCc5ccccc5C4)c3)CC2C)c1 (stereo unspecified),inhibition,[1],52% (inactive)
same,inhibition,[2],49% (inactive)
CCCc1cc(=O)[nH]c(SCC(=O)Nc2sc3c(c2C#N)CCCC3)n1,inhibition,[1],15.4% (inactive)
same,inhibition,[2],41.8% (inactive)
Cc1ccc(S(=O)(=O)N2CCN(c3ncnc4ccccc34)CC2)cc1,inhibition,[1],94.1% (active)
same,inhibition,[2],80.5% (active)
COc1ccc(C(=O)NC2CCCc3c2cnn3-c2cccc(C)c2C)c(OC)n1 (stereo unspecified),inhibition,[1],89.6% (active)
same,inhibition,[2],74.1% (active)
same,inhibition,[7],-6.55% (inactive)
same,inhibition,[8],19.8% (inactive)
COC(=O)c1ccc(NC(=O)c2ccccc2NS(=O)(=O)c2ccccc2)cc1,inhibition,[1],77.4% (active)
same,inhibition,[2],57.7% (inactive)
COc1ccccc1CNc1nc(Nc2ccccc2Cl)c2sccc2n1,inhibition,[1],93.1% (active)
same,inhibition,[2],86.4% (active)
same,inhibition,[12],-3.83% (inactive)
same,inhibition,[13],29.8% (inactive)
Cc1ccc(CS(=O)(=O)c2ncc(Cl)c(C(=O)Nc3nnc(C)s3)n2)cc1,inhibition,[1],30.6% (inactive)
same,inhibition,[2],-7.39% (inactive)
same,inhibition,[7],27.1% (inactive)
same,inhibition,[8],55% (active)
